Among the data in PubChem BioAssay (Tox21) are outcome, fluorescence, % of fluorescent control and Potency values, retold here.

Inconclusive results are not listed. Where a call stands in place of a potency, no number is given. Activity calls are given as the source filed them. Unless noted, calls follow the shape of the dose curve; as a rule, active = well fitted curve in the direction sought with a large enough effect in the repeat runs; inconclusive = weak or mixed curves; inactive = flat fitted curve, though single readings scatter.

Glucocorticoid receptor (Homo sapiens), sequence (P04150 whole entry, looked up): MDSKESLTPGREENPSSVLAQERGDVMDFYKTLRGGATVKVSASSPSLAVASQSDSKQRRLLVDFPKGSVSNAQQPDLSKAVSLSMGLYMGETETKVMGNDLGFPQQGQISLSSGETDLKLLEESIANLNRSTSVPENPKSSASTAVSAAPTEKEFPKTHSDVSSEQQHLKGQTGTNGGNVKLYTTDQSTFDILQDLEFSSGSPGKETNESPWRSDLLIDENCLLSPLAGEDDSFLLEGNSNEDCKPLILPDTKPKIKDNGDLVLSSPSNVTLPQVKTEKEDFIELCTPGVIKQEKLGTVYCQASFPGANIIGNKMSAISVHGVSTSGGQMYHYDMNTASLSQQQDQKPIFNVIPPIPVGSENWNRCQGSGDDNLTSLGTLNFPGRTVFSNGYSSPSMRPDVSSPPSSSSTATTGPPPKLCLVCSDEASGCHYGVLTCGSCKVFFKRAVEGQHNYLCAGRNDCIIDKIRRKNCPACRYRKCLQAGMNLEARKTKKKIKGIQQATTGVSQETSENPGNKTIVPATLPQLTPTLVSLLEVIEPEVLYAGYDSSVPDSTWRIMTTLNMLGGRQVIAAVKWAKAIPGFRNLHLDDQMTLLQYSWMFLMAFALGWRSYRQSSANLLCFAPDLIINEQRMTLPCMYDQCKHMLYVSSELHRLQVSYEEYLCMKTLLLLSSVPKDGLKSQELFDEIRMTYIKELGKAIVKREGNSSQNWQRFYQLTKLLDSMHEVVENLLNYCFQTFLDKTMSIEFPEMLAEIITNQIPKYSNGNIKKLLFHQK

System in the first test: not listed separately
As to the kind of experiment: qHTS assay to test for compound auto fluorescence at 460 nm (blue) in HepG2 cells (AID 720687). Particulars: autofluorescence 405/460 nm, 1 h; series mostly up to 91.3 µM. An outline of the steps: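 HepG2 cells in MEM with 10% FBS, attached overnight at 37 C, were exposed to compound or DMSO for 1 hr at 37 C, 5% CO2. Blue fluorescence was read at 405/460 nm, with triamterene as reference fluorophore.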
Consider `CC(CCl)OC(C)CCl` (configuration not stated), for which the result was inactive.
On the same count and under the same terms, in the case of `CCCCCCC/C=C/C=O` it was “inactive”; in that of `Oc1ccc(Oc2ccccc2)cc1`, “inactive”.
On the same count and under the same terms, in the case of `FC(F)(Cl)C(F)(Cl)Cl` it was “inactive”; in that of `CCC(C)C1N=C(C)C(C)S1` (configuration not stated), “inactive”; in that of `O=C(Nc1ccccc1)c1cc([N+](=O)[O-])ccc1Cl`, “inactive”.
Same read-out and setting: in the case of `O=C(Cl)c1ccc(F)c(Cl)c1` it was “inactive”.
Take `CC(=O)CC/C=C(\C)CC/C=C(\C)CC/C=C(\C)CCC=C(C)C`: the outcome was inactive.
The same measure, in the same setting: as for `CCOc1ccc2c(c1)C(C)CC(C)(C)N2` (configuration not stated), the entry is “inactive”; as for `CCCC1CCOC(C)S1` (configuration not stated), “inactive”.
On the same count and under the same terms, in the case of `N#Cc1ccc(CC(=O)c2cccc(C(F)(F)F)c2)cc1` it was “inactive”.
Same read-out and setting: as for `O=C(OCCCCCOC(=O)c1ccccc1)c1ccccc1`, the entry is “inactive”.
As for `Cc1c(Nc2ncccc2C(=O)O)cccc1C(F)(F)F`, the fluorescence, % of fluorescent control is 0.0693% [at 18.6 µM] (inactive).
The same measure, in the same setting: in the case of `O=C(O)c1ccc2c(c1)nc(C(=O)NC1CCN(C3CC3)CC1)n2Cc1cc(-c2ccc(Cl)s2)on1` it was 0.0789% [at 18.6 µM] (inactive).
As to `C[C@@H](O)[C@H]1C(=O)N2C(C(=O)O)=C(S[C@@H]3CN[C@H](CNS(N)(=O)=O)C3)[C@H](C)[C@H]12`, the outcome was inactive.
On the same count and under the same terms, in the case of `CCCCCCOC(=O)c1ccccc1` it was “inactive”; in that of `CCCCOC(=O)CC#N`, “inactive”; in that of `Nc1ccccc1Nc1ccccc1`, “inactive”.
Same read-out and setting: as for `Cc1cc(SC2=C(O)C[C@@](CCc3ccc(N)cc3)(C(C)C)OC2=O)c(C(C)(C)C)cc1CO`, the entry is “inactive”.
Consider `O=C(N[C@@H](Cc1ccccc1)[C@@H](O)C(=O)N1C[C@@H](O)[C@@H](O)C1)c1cc2cc(Cl)ccc2[nH]1`, for which the molecule was classed as inactive.
Consider `COC=O`, for which the fluorescence, % of fluorescent control was -0.259% [at 9.17 µM] (inactive).
Same read-out and setting: in the case of `CCN(CCCCOC(=O)c1ccc(OC)c(OC)c1)C(C)Cc1ccc(OC)cc1` (configuration not stated) it was 0.0432% [at 18.6 µM] (inactive).
For `COc1cc(CNC(=O)CCCC/C=C/C(C)C)ccc1O`, the molecule was called inactive.
Still for that read-out and setting: as for `CC/C=C/CCO`, the entry is “inactive”; as for `C=CC(C)(O)CC/C=C(/C)CCC=C(C)C` (configuration not stated), “inactive”; as for `Clc1ccccc1-c1nc(-c2ccncc2)no1`, “inactive”.
As for `C(/C=C/C=C/Nc1ccccc1)=Nc1ccccc1`, the result was inactive.
The same measure, in the same setting: in the case of `O=C(O)c1ccccc1-n1cc(C(=O)O)c(=O)c2cc(Nc3c(F)cc(F)cc3Cl)c(Cl)cc21` it was “inactive”; in that of `O=Cc1ccc([N+](=O)[O-])cc1`, “inactive”; in that of `CC(C)(Cc1c[nH]c2ccccc12)NCC(O)COc1ccccc1C#N` (configuration not stated), “inactive”.
For `CCc1c(C)[nH]c2c1C(=O)C(CN1CCOCC1)CC2` (configuration not stated), the fluorescence, % of fluorescent control is 0.0012% [at 18.6 µM] (inactive).
`CCOc1ccc(NC(C)=O)cc1N`: the molecule was classed as inactive.
Same read-out and setting: as for `COc1ccc(C(=O)c2ccc(C)cc2)c(O)c1`, the entry is “inactive”; as for `C=C(C)C(=O)OCCCCCCCCCCOC(=O)C(=C)C`, “inactive”; as for `CCCCCCCCCCCCCCCCC(=O)O`, “inactive”.
The same measure, in the same setting: as for `CC(=O)c1cccnc1`, the entry is “inactive”; as for `CCC[Si](OC)(OC)OC`, “inactive”.

A further test concerns the target Glucocorticoid receptor (Homo sapiens) (UniProt P04150). As to the kind of experiment: qHTS assay to identify small molecule agonists of the glucocorticoid receptor (GR) signaling pathway (AID 720691; active = well fitted activation curve with a large enough effect in the signal ratio in the repeat runs, not every such curve was filed as active; the % refers to the signal ratio). Particulars: GR-bla HeLa, beta-lactamase reporter ratio, 18 h; series mostly up to 62.4 µM. An outline of the steps: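 Agonist mode in a HeLa line carrying a GRE-controlled beta-lactamase reporter. Compounds act for 18 h at 37 C before a 2 h room-temperature FRET substrate step and fluorescence reading.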
(In qHTS, concentration-response curves come from the screen itself.)
Consider `CC(CCl)OC(C)CCl` (configuration not stated), for which the Potency result is “inactive”.
The same measure, in the same setting: in the case of `CCCCCCC/C=C/C=O` it was “inactive”; in that of `CCC(C)C1N=C(C)C(C)S1` (configuration not stated), “inactive”.
The same measure, in the same setting: in the case of `CCCC1CCOC(C)S1` (configuration not stated) it was “inactive”; in that of `N#Cc1ccc(CC(=O)c2cccc(C(F)(F)F)c2)cc1`, “inactive”.
On the same count and under the same terms, as for `O=C(OCCCCCOC(=O)c1ccccc1)c1ccccc1`, the entry is “inactive”.
Take `C[C@@H](O)[C@H]1C(=O)N2C(C(=O)O)=C(S[C@@H]3CN[C@H](CNS(N)(=O)=O)C3)[C@H](C)[C@H]12`: the Potency result was “inactive”.
Same read-out and setting: in the case of `COc1cc(CNC(=O)CCCC/C=C/C(C)C)ccc1O` it was “inactive”.
As for `C=CC(C)(O)CC/C=C(/C)CCC=C(C)C` (configuration not stated), the Potency result is “inactive”.
On the same count and under the same terms, in the case of `Clc1ccccc1-c1nc(-c2ccncc2)no1` it was “inactive”; in that of `O=Cc1ccc([N+](=O)[O-])cc1`, “inactive”; in that of `CC(=O)c1cccnc1`, “inactive”.
The same measure, in the same setting: in the case of `CCC[Si](OC)(OC)OC` it was “inactive”.

The next test has the same target. As to the kind of experiment: qHTS assay to identify small molecule antagonists of the glucocorticoid receptor (GR) signaling pathway (AID 720692; active = well fitted inhibition curve with a large enough effect in the signal ratio in the repeat runs, not every such curve was filed as active; the % refers to the signal ratio; also: potency is read from the fitted curve at half-maximal effect). Particulars: GR-bla HeLa, beta-lactamase FRET ratio, dexamethasone-stimulated, 18 h; series mostly up to 58.5 µM. Put shortly: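 Cells plated, rested 4 h at 37 C/5% CO2; compounds in DMSO pin-transferred; dexamethasone added to 5 nM final; 18 h at 37 C; B/G FRET substrate added, 2 h room temperature; fluorescence measured.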
For `CC(CCl)OC(C)CCl` (configuration not stated), the Potency result is “inactive”.
`CCC(C)C1N=C(C)C(C)S1` (configuration not stated): the Potency entry is “inactive”.
The same measure, in the same setting: in the case of `CCOc1ccc2c(c1)C(C)CC(C)(C)N2` (configuration not stated) it was “inactive”; in that of `CCCC1CCOC(C)S1` (configuration not stated), “inactive”.
Same read-out and setting: as for `N#Cc1ccc(CC(=O)c2cccc(C(F)(F)F)c2)cc1`, the entry is “inactive”; as for `O=C(OCCCCCOC(=O)c1ccccc1)c1ccccc1`, “inactive”; as for `C[C@@H](O)[C@H]1C(=O)N2C(C(=O)O)=C(S[C@@H]3CN[C@H](CNS(N)(=O)=O)C3)[C@H](C)[C@H]12`, “inactive”.
With `CCCCCCOC(=O)c1ccccc1`, the Potency entry is “inactive”.
On the same count and under the same terms, as for `Cc1cc(SC2=C(O)C[C@@](CCc3ccc(N)cc3)(C(C)C)OC2=O)c(C(C)(C)C)cc1CO`, the figure is 54.9 µM (active).
Still for that read-out and setting: in the case of `CCN(CCCCOC(=O)c1ccc(OC)c(OC)c1)C(C)Cc1ccc(OC)cc1` (configuration not stated) it was “inactive”.
Still for that read-out and setting: in the case of `COc1cc(CNC(=O)CCCC/C=C/C(C)C)ccc1O` it was “inactive”; in that of `C=CC(C)(O)CC/C=C(/C)CCC=C(C)C` (configuration not stated), “inactive”; in that of `O=C(O)c1ccccc1-n1cc(C(=O)O)c(=O)c2cc(Nc3c(F)cc(F)cc3Cl)c(Cl)cc21`, “inactive”.
In the case of `O=Cc1ccc([N+](=O)[O-])cc1`, the Potency result is “inactive”.
The same measure, in the same setting: in the case of `CCCCCCCCCCCCCCCCC(=O)O` it was “inactive”; in that of `CC(=O)c1cccnc1`, “inactive”.
Still for that read-out and setting: in the case of `CCC[Si](OC)(OC)OC` it was “inactive”.
